# Results as given in PubChem BioAssay (NCATS).
# Several values for one entry are separate records, joined by “and”; a condition that tells them apart may be missing. Equal entries are not always repeated. Values without a mark were called inactive. Inconclusive results are not listed. A call without a number means that no potency is given here. Activity calls are given as the source filed them. Unless noted, calls follow the shape of the dose curve; as a rule, active = well fitted curve in the direction sought with a large enough effect; inconclusive = small, poorly fitted or top-dose-only effect, or another doubt; inactive = no such curve, though single readings can be large; an effect the other way counts as inactive or inconclusive.
# Tests used:
# [1] = qHTS assay for small molecule activators of the nuclear factor-kappa B (NF-kB) signaling pathway (AID 651749; active = well fitted activation curve with a large enough effect in the signal ratio; the % refers to the signal ratio; also: series mostly up to about 77 µM); conditions: NF-kB-bla ME-180 cells, beta-lactamase FRET ratio, 16 h; stronger effect = higher value
# Procedure, shortened: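 Incubation lasted 16 hr at 37C in 5% CO2 after 23 nL compound addition to ME-180 NF-kB-bla cells. Activation appears as beta-lactamase-mediated FRET loss.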
# [2] = qHTS assay for small molecule disruptors of the mitochondrial membrane potential - 1 hr assay (AID 651754; calls by dose curve; also: nearly all actives have a fitted effect of over 35% in size)
# Procedure, shortened: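 HepG2 cells, attached overnight at 37C, were exposed to compound or DMSO vehicle for 1 hr at 37C, 5% CO2, then stained with Mito-MPS dye for 30 min. Red aggregate versus green monomer fluorescence reports membrane potential.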
# [3] = qHTS assay for small molecule disruptors of the mitochondrial membrane potential - 5 hr assay (AID 651755; calls by dose curve; also: nearly all actives have a fitted effect of over 40% in size)
# Procedure, shortened: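 HepG2 cells (2,000/well), attached overnight, exposed to compound 5 hr at 37C, then Mito-MPS dye 30 min. Fluorescence read for monomers (490/535 nm) and aggregates (540/590 nm).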
# [4] = target: Tumor necrosis factor (Homo sapiens) (UniProt P01375); experiment: qHTS assay to identify small molecules that stimulate Tumor Necrosis Factor-alpha (TNF-alpha) secretion (AID 651757; active = well fitted curve in the direction sought with a large enough effect in the signal ratio; the % refers to the signal ratio)
# Sequence of Tumor necrosis factor (Homo sapiens) (P01375 whole entry, looked up): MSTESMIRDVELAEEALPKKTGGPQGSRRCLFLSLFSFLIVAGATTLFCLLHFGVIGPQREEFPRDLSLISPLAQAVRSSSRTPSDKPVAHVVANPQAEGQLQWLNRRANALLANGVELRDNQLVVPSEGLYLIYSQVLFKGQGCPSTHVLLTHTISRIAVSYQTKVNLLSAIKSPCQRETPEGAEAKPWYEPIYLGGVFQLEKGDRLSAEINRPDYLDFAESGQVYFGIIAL
# Procedure, shortened: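 THP-1 cells were exposed to compounds for 17 hrs at 37 C, after which secreted TNF-alpha was measured by homogeneous HTRF (TR-FRET) using cryptate- and XL665-labeled anti-TNF-alpha antibodies, read after 3 hr at room temperature.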
# [5] = target: Peroxisome proliferator-activated receptor alpha (Homo sapiens) (UniProt Q07869); experiment: qHTS assay for small molecule agonists of the peroxisome proliferator-activated receptor alpha (PPARalpha) signaling pathway (AID 651778); conditions: PathHunter PPARalpha complementation, chemiluminescence, 6 h; stronger effect = higher value
# Sequence of Peroxisome proliferator-activated receptor alpha (Homo sapiens) (Q07869 whole entry, looked up, the tested form may be a part): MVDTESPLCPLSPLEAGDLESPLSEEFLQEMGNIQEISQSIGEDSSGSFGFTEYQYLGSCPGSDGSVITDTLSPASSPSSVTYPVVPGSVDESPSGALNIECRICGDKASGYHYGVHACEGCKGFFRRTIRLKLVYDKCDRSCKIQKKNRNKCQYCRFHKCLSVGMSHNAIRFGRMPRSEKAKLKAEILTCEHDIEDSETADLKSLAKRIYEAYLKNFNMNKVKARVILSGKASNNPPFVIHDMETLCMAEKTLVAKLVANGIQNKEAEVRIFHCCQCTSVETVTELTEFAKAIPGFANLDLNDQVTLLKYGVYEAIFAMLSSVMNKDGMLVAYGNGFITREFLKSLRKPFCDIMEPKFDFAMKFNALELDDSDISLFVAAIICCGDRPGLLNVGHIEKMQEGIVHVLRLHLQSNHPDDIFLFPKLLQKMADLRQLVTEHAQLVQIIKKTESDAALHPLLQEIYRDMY
# Procedure, shortened: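 Enzyme-fragment complementation assay in which ligand-bound PPARalpha translocates and forms an active enzyme that generates chemiluminescence. Cells were plated overnight, exposed to compound for 6 hr at 37 C, and then given detection reagent for 60 min at room temperature.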
# [6] = qHTS assay for small molecule antagonists of the retinoid-related orphan receptor gamma (ROR-gamma) signaling pathway - cell viability counter screen (AID 720652; active = well fitted curve in the direction sought with a large enough effect in the repeat runs; an effect the other way counts as inactive or inconclusive;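 also: series mostly up to about 92 µM; compound exposure lasted 16 hr before ATP read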)
# Procedure, shortened: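 Counter screen in CHO cells carrying TET-inducible ROR-gamma and an ROR response element-luciferase reporter; cells plated 5 hr, compound pinned, doxycycline added, then 16 hr at 37 C. Viability read as intracellular ATP by CellTiter-Glo luminescence.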
# [7] = qHTS assay for small molecule agonists of the antioxidant response element (ARE) signaling pathway measured by Nrf2-dependant transcriptional activity - cell viability counter screen (AID 720653; active = well fitted curve in the direction sought with a large enough effect in the repeat runs; an effect the other way counts as inactive or inconclusive); conditions: ARE-bla HepG2 viability, CellTiter-Glo ATP luminescence, 16 h; max response: stronger effect = lower value
# Procedure, shortened: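 ARE-bla HepG2 cells treated with compounds for 16 h at 37C; this counter screen measures viability as intracellular ATP by CellTiter-Glo luminescence after 30 min at room temperature.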
# [8] = qHTS assay to identify small molecules that stimulate interleukin-8 (IL-8) secretion (AID 651758; active = well fitted activation curve with a large enough effect in the signal ratio; the % refers to the signal ratio)
# Procedure, shortened: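 THP-1 cells (2000/well) exposed to compound 16 h at 37 C; secreted IL-8 then detected by HTRF with cryptate- and XL665-labelled anti-IL-8 antibody pair after 1-3 h at room temperature.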
# [9] = qHTS assay for environmental chemicals that activate the Aryl hydrocarbon Receptor (AhR) signaling pathway (AID 651777); conditions: 1A2-DRE human hepatoma cells, luciferase, 24 h; activation: stronger effect = higher value; also: nearly all actives have a fitted effect of over 15% in size
# Procedure, shortened: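 Luminescence read-out: One-Glo added for 30 min at RT after 24 hr compound treatment (37 C, 5% CO2) of human hepatoma cells expressing a DRE/CYP1A2 promoter–luciferase reporter; increased signal indicates AhR activation.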
# [10] = target: Nuclear receptor ROR-gamma (Homo sapiens) (UniProt P51449); experiment: qHTS assay for small molecule antagonists of the retinoid-related orphan receptor gamma (ROR-gamma) signaling pathway (AID 651802); also: series mostly up to about 92 µM; nearly all actives have a fitted effect of over 60% in size
# Sequence of Nuclear receptor ROR-gamma (Homo sapiens) (P51449 whole entry, looked up): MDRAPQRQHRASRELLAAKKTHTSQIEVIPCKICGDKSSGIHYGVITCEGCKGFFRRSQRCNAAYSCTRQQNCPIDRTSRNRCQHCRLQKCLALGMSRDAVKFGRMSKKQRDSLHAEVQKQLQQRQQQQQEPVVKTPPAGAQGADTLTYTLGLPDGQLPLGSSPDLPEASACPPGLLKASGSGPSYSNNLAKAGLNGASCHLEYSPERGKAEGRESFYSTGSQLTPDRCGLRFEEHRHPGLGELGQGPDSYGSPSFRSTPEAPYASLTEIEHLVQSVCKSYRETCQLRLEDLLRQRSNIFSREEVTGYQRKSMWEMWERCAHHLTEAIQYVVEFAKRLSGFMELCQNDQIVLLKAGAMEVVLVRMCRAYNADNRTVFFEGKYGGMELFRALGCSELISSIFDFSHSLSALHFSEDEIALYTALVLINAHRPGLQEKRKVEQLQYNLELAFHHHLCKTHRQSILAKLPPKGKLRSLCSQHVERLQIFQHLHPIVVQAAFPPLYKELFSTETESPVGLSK
# Procedure, shortened: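 CHO cells carrying TET-inducible ROR-gamma and an ROR response element–luciferase reporter were exposed to compound, then induced with doxycycline. After 16hr at 37C, luminescence was read; lower signal indicates antagonism.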
# [11] = target: Arylsulfatase A (Homo sapiens) (UniProt P15289); experiment: qHTS screen for enhancers of Arylsulfatase A (ASA1): LOPAC Validation Assay (AID 720538); conditions: outcome: dose series up to 57.5 µM
# Sequence of Arylsulfatase A (Homo sapiens) (P15289 whole entry, looked up): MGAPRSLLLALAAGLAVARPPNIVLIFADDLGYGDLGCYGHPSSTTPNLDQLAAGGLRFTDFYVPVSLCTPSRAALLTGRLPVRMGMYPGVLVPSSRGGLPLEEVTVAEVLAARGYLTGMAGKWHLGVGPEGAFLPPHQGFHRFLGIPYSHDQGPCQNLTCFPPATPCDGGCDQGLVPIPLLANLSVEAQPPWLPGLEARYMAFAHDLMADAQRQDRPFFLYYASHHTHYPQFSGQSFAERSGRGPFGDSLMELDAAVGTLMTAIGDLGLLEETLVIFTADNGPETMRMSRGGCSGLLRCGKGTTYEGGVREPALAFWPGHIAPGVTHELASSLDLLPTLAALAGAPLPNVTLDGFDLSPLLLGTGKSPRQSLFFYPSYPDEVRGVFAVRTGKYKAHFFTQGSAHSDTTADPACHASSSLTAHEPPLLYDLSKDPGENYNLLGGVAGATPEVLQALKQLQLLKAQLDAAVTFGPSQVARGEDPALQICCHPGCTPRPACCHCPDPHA
# Procedure, shortened: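 SV40-transformed skin fibroblasts from an MLD patient (ASA-I179S) were treated with compounds for 48h at 37 degree C, then lysed with 0.5mM pNCS final substrate for 14h at room temperature; NaOH stop, fluorescence read (Ex=525 nm; Em=598 nm).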
# [12] = qHTS for compounds that reverse cellular toxicity of Amyloid beta (A-beta) peptide in yeast: LOPAC Validation Assay (AID 720559)
# Procedure, shortened: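 Yeast cells expressing toxic A-beta were combined with pinned compounds in growth medium and incubated 48 hr at 30 C. Growth was read as absorbance at 600 nm and normalized to DMSO and to an equimolar FeCl3/clioquinol positive control.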
# [13] = qHTS for Activators of Parkin Expression: LOPAC Validation Assay (FLuc Reporter) (AID 720573)
# Procedure, shortened: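 Neuronal cell line stably carrying FLuc/NLuc coincidence reporter under Parkin promoter; cells plated 24 h, then compounds added in 7-point dose response for 24 h at 37 C. FLuc luminescence read; normalized to DMSO and positive control (100%).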
# [14] = target: T1, Hexokinase-4 (Homo sapiens) + Glucokinase regulatory protein (Homo sapiens) (UniProt P35557+Q14397); experiment: qHTS assay for inhibitors of recombinant human GCK-GKRP interaction: ADP-Glo assay (AID 743206)
# T1 sequence (P35557 whole entry, looked up): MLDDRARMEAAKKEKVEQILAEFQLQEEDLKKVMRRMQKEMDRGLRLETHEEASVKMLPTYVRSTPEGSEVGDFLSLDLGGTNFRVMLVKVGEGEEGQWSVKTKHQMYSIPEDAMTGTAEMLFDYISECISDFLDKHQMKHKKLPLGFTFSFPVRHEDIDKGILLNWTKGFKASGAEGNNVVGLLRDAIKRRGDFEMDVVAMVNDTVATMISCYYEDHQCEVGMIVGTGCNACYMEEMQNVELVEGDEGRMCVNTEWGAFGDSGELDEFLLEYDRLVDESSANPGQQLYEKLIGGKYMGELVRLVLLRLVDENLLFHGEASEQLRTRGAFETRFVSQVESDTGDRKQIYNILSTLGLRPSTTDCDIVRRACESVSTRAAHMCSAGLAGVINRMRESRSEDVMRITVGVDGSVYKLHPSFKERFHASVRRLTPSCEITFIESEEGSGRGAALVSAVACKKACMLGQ
# T1 sequence (Q14397 whole entry, looked up): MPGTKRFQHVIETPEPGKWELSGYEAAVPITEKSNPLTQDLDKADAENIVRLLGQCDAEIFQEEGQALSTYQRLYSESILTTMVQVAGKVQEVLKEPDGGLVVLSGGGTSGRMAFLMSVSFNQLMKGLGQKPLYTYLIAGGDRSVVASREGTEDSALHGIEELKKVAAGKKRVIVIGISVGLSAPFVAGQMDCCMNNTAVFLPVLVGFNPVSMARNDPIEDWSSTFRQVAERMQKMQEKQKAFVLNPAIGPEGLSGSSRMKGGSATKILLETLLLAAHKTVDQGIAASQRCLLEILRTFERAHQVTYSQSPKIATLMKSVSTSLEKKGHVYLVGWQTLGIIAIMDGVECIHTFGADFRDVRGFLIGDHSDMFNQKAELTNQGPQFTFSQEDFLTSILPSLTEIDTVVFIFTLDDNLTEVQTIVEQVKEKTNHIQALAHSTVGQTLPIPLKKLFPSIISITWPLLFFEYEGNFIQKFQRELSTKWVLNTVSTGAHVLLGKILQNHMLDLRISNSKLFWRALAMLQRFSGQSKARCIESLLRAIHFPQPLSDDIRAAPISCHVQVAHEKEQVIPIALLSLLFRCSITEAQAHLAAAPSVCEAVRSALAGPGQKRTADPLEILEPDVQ
# Procedure, shortened: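 GST-GCK and FLAG-GKRP (15 nM each in the dispensed mix, with 2 uM S6P) react with 0.4 mM ATP and 5 mM glucose (final) in Hepes pH 7.6 for 60 min at room temperature. ADP is measured by ADP-Glo luminescence.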
# [15] = target: T1, Hexokinase-4 (Homo sapiens) + Glucokinase regulatory protein (Homo sapiens); experiment: qHTS assay for inhibitors of recombinant human GCK-GKRP interaction: HTRF assay (AID 743207)
# Procedure, shortened: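 GST-GCK and FLAG-GKRP (5 nM each) were combined with 2 uM S6P in pH 7.1 Hepes/MgCl2/KCl/DTT buffer, then compound and anti-FLAG XL665/anti-GST K antibodies were added. After 60 min at room temperature, HTRF 665/615 nm emission was read.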
# [16] = target: Tyrosine-protein kinase Yes (Homo sapiens) (UniProt P07947); experiment: qHTS for small molecule inhibitors of Yes1 kinase: Primary Screen (AID 686947); also: nearly all actives have a fitted effect of over 60% in size; also: potency is read from the fitted curve at half-maximal effect
# Sequence of Tyrosine-protein kinase Yes (Homo sapiens) (P07947 whole entry, looked up): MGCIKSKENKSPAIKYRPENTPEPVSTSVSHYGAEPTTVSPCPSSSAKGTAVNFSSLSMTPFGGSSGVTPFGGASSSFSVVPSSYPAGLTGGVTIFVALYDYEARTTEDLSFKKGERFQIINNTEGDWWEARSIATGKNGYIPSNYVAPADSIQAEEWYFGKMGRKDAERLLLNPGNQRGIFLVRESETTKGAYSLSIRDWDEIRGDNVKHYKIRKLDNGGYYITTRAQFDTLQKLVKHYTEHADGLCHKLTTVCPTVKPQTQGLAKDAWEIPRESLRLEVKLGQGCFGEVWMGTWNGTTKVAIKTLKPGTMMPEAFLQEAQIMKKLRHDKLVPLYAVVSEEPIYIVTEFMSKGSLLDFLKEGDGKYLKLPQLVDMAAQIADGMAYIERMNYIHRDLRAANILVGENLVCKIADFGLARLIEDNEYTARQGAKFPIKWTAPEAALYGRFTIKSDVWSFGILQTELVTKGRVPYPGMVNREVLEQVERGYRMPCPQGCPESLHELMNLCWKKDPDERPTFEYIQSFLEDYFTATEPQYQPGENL
# Procedure, shortened: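 ADP-Glo luminescence readout; final 4 nM Yes1, 0.1 mM ATP, 0.3 mg/mL poly(E4Y), Tris pH 7.5, MgCl2, DTT, Brij-35. 20 min compound preincubation, 60 min reaction at RT. Normalized to DMSO wells with and without enzyme.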
# [17] = qHTS for small molecule inhibitors of Yes1 kinase: Counter Assay (AID 686950);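 also: no kinase present so only ADP-Glo detection of a fixed ADP amount is tested; luminescence from ADP-Glo reporting ADP in a fixed ATP and ADP mixture; series mostly up to about 77 µM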
# Procedure, shortened: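 Enzyme-free detection counter-screen: compounds preincubated 20 min in buffer, then 0.08 mM ATP plus 0.02 mM ADP added for 60 min at room temperature; ADP-Glo luminescence. Buffer 50 mM Tris pH 7.5, 10 mM MgCl2, 150 mM NaCl; normalized to ATP+ADP and ATP-only controls.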
# [18] = qHTS for Inhibitors of Ubiquitin-specific Protease USP2a Using CHOP2 as the Reporter: K633 Counterscreen (AID 652168); also: series mostly up to about 57 µM
# Procedure, shortened: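 Cell-free interference counterscreen without USP2a: compounds pinned into enzyme-free buffer (20 mM Tris pH 8, 2 mM beta-mercaptoethanol, 0.05% Chaps), then DiUb K48-4IQF substrate added (100 nM stock); fluorescence read kinetically, Ex 525/Em 598.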
# [19] = qHTS for Inhibitors of Ubiquitin-specific Protease USP2a Using CHOP2 as the Reporter: Cytotox Assay (AID 652170); also: series mostly up to about 46 µM; nearly all actives have a fitted effect of over 70% in size
# Procedure, shortened: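 HCT116 human colon cancer cells, 600 per well in DMEM with 10% FBS, exposed to compounds for 72 hr at 37 deg C. ATP measured by CellTiter-Glo luminescence, normalized to DMSO cells and no-cell background.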
# [20] = target: Ubiquitin carboxyl-terminal hydrolase 2 (Homo sapiens) (UniProt O75604); experiment: qHTS for Inhibitors of Ubiquitin-specific Protease USP2a Using CHOP2 as the Reporter: K484 Substrate (AID 652173);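 also: cleavage of internally quenched K48 di-ubiquitin substrate measured as rising fluorescence over time; nearly all actives have a fitted effect of over 70% in size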
# Sequence of Ubiquitin carboxyl-terminal hydrolase 2 (Homo sapiens) (O75604 whole entry, looked up): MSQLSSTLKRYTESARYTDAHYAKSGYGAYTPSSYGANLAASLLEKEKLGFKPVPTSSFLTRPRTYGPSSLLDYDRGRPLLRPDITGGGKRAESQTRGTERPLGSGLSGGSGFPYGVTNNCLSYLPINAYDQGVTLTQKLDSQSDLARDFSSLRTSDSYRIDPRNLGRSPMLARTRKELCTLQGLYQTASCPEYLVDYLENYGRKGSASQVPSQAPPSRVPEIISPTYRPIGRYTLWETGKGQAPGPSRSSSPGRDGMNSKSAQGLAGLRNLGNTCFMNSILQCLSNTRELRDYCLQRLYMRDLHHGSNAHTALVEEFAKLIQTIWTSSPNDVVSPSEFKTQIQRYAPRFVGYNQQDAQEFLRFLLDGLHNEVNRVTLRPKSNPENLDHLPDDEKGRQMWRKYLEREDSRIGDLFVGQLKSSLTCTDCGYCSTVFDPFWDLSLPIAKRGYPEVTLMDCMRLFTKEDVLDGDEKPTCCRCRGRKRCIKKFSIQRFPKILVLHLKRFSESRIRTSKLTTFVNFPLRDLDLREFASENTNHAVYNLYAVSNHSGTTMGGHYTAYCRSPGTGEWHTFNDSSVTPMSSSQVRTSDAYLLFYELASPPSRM
# Procedure, shortened: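 USP2 (dispensed at 5 nM) was pinned with compounds, then DiUb K48 internally quenched fluorescent substrate (dispensed at 100 nM) was added. The buffer was 20 mM Tris pH 8, 2 mM beta-mercaptoethanol and 0.05% CHAPS. Cleavage was read kinetically as rising fluorescence, Ex 525/Em 598.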
smiles,measurement,setting,value
Cc1ccc(O)cc1,activation,[1],-0.225%
same,Potency,[2],inactive
same,Potency,[3],inactive
same,outcome,[4],inactive
same,max response,[5],-0.0678%
same,outcome,[6],inactive
same,max response,[7],-5.41%
O=C(Nc1ccc(Cl)cc1)Nc1ccc(Cl)c(Cl)c1,activation,[1],6.88%
same,max response,[5],-0.555%
CC(C)C(C)(C)C(C)(C)C(C)(C)S,activation,[1],-1.05% and -0.196%
same,outcome,[4],inactive
same,outcome,[8],inactive
same,activation,[9],1.1% and 1.7%
same,max response,[5],-3.79% and -2.56%
same,Potency,[10],inactive
same,outcome,[6],inactive
same,max response,[7],-4.36% and 4.23%
COc1cc(C=O)ccc1O,activation,[1],-1.8% and -1.55%
same,activation,[9],2.04% and 0.0367%
same,max response,[5],-1.16% and -2.1%
same,Potency,[10],inactive
same,outcome,[6],inactive
same,max response,[7],-6.02% and -3.47%
O=[N+]([O-])c1ccc(-c2nc(-c3ccc(F)cc3)c(-c3ccncc3)[nH]2)cc1,outcome,[11],inactive
same,outcome,[12],inactive
same,outcome,[13],inactive
same,outcome,[14],inactive
same,outcome,[15],inactive
O=C1NC(c2cccc([N+](=O)[O-])c2)=CCN1c1ccccc1O,outcome,[11],inactive
same,outcome,[12],inactive
same,outcome,[13],inactive
same,outcome,[14],inactive
same,outcome,[15],inactive
Brc1ccc([C@H]2CN3CCSC3=N2)cc1,outcome,[12],inactive
same,outcome,[13],inactive
same,outcome,[14],inactive
same,outcome,[15],inactive
Cn1cnc2c(NCc3ccccc3)nc(NCCO)nc21,outcome,[11],inactive
same,outcome,[12],inactive
same,outcome,[13],inactive
same,outcome,[14],inactive
same,outcome,[15],inactive
CCN(CC)CCNC(=O)c1ccc(NS(C)(=O)=O)cc1,outcome,[11],inactive
same,outcome,[14],inactive
same,outcome,[15],inactive
COc1cccc2c1[C@@H]1CN(CCCCn3c(=O)[nH]c4c(sc5ncc(-c6ccccc6)nc54)c3=O)C[C@@H]1CO2,outcome,[12],inactive
same,outcome,[13],inactive
same,outcome,[14],inactive
same,outcome,[15],inactive
COC(=O)C1=CO[C@@H](O)[C@@H]2C(CO)=CC[C@H]12,outcome,[11],inactive
same,outcome,[12],inactive
same,outcome,[13],inactive
same,outcome,[14],inactive
same,outcome,[15],inactive
Cc1nn(-c2ccccc2)c(C)c1/C=N/N1CCN(Cc2ccccc2)CC1,outcome,[11],inactive
same,outcome,[12],inactive
same,outcome,[13],inactive
same,outcome,[14],inactive
same,outcome,[15],inactive
Nc1ccc(O)cc1,max response,[5],-0.783%
same,max response,[7],-19.2%
Clc1ccc2c(c1)N=C(N1CCNCC1)c1ccccc1N2,outcome,[11],inactive
same,outcome,[12],inactive
same,outcome,[13],inactive
same,outcome,[14],inactive
same,outcome,[15],inactive
Cc1ncc(CO)c(CO)c1O,activation,[9],-1.88%
same,max response,[5],-1.89%
same,max response,[7],-5.07%
N[C@@H](Cn1ccc(=O)c(O)c1)C(=O)O,outcome,[11],inactive
same,outcome,[12],inactive
same,outcome,[13],inactive
same,outcome,[14],inactive
same,outcome,[15],inactive
CCN(CC)CCOc1ccc(/C(=C(\Cl)c2ccccc2)c2ccccc2)cc1,activation,[9],-0.728%
same,max response,[5],11.1%
OCCOCCN1CCN(C(c2ccccc2)c2ccc(Cl)cc2)CC1 (configuration not stated),max response,[5],-2.06%
same,max response,[7],-5.74%
COc1ccccc1N1CCN(CCN2C(=O)CC3(CCCC3)CC2=O)CC1,outcome,[11],inactive
same,outcome,[12],inactive
same,outcome,[13],inactive
same,outcome,[14],inactive
same,outcome,[15],inactive
C[N+](C)(C)CCO,outcome,[11],inactive
same,outcome,[12],inactive
same,outcome,[13],inactive
same,outcome,[14],inactive
same,outcome,[15],inactive
Nc1ncnc2n[nH]c(Nc3ccc(F)cc3)c12,outcome,[11],inactive
same,outcome,[12],inactive
same,outcome,[13],inactive
same,outcome,[14],inactive
same,outcome,[15],inactive
NC(N)=NCCCCN=C(N)N,outcome,[11],inactive
same,outcome,[12],inactive
same,outcome,[13],inactive
same,outcome,[14],inactive
same,outcome,[15],inactive
CN1CCC(Nc2ncc3ncnc(Nc4ccc(F)c(Cl)c4)c3n2)CC1,Potency,[16],3.45 µM (active)
same,outcome,[17],inactive
C[C@@H](O[C@H]1OCCN(Cc2n[nH]c(=O)[nH]2)[C@H]1c1ccc(F)cc1)c1cc(C(F)(F)F)cc(C(F)(F)F)c1,Potency,[16],inactive
same,outcome,[17],inactive
CC(C)N(CCC(=O)c1ccc2ccccc2c1)Cc1ccccc1,outcome,[11],inactive
same,outcome,[12],inactive
same,outcome,[13],inactive
same,outcome,[14],inactive
same,outcome,[15],inactive
CC(=O)Nc1ccc(S(=O)(=O)Nc2cc(C)on2)cc1,outcome,[18],inactive
same,outcome,[19],inactive
same,outcome,[20],inactive
O=C(Oc1ccccc1)c1cccc(C(=O)Oc2ccccc2)c1,max response,[5],4.8%
same,max response,[7],-2.16%
O=C1NC(=O)/C(=C/c2ccc3c(c2)OC(F)(F)O3)S1,outcome,[11],inactive
same,outcome,[12],inactive
same,outcome,[14],inactive
same,outcome,[15],inactive
CN(C)c1cc2c(Nc3ccc4c(cnn4Cc4ccccc4)c3)ncnc2cn1,Potency,[16],0.207 µM (active)
same,outcome,[17],inactive
same,outcome,[11],inactive
same,outcome,[12],inactive
same,outcome,[14],inactive
same,outcome,[15],inactive
